Exocytosis inh – blocks lytic granule exocytosis. inhibition, % at 10 µM. hit rate 0.66% among 360,000. AID 651702. TALL-104 LAMP-1 surface exposure, flow cytometry; cells stimulated with thapsigargin and PMA;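 active means inhibition above about 55%, limit read from the data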
NOD2 RIPK2 PPI – inhibitors of human NOD2-RIPK2 interaction; hit rate 0.38% among 360,000; O43353; inhibition, % at 4.98 µM; CHO BLA complementation NOD2-RIPK2, CCF4 ratio; in the data active means inhibition above about 21%;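 further: 0% = vehicle only and 100% = reference blocker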
TLR4 MyD88 comp – inhibitors of human TLR4-MyD88 binding | O00206+Q99836 | HeLa CL3-4 TLR4/MyD88 BLA complementation, FRET ratio | inhibition, % at 8.4 µM | hit rate 0.18% among 200,000; in the data active means inhibition above about 25%;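 further: 0% = vehicle and 100% = reference inhibitor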
Target sequence (O00206 whole entry, looked up): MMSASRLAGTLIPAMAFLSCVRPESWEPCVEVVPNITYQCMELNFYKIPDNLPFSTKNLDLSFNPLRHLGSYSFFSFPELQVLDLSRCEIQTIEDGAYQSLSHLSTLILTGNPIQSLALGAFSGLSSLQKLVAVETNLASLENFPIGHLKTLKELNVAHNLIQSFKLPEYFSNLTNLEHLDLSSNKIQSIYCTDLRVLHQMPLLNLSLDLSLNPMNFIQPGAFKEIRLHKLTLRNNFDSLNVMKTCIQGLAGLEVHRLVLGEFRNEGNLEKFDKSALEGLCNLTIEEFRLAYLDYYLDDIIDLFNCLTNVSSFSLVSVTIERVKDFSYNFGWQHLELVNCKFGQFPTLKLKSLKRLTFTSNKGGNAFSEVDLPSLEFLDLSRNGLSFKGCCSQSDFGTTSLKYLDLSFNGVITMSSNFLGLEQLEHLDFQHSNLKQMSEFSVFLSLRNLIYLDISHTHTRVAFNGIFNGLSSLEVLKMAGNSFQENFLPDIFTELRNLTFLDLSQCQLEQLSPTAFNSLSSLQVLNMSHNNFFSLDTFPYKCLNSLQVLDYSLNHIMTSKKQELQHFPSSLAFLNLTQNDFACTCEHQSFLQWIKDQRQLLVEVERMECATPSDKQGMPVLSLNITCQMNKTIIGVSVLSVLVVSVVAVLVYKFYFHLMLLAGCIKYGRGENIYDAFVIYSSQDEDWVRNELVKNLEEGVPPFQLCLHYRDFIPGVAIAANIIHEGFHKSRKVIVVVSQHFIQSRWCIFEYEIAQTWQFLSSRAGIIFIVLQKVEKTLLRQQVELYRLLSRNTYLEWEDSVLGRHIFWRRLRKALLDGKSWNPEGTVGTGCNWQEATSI
Target sequence (Q99836 whole entry, looked up): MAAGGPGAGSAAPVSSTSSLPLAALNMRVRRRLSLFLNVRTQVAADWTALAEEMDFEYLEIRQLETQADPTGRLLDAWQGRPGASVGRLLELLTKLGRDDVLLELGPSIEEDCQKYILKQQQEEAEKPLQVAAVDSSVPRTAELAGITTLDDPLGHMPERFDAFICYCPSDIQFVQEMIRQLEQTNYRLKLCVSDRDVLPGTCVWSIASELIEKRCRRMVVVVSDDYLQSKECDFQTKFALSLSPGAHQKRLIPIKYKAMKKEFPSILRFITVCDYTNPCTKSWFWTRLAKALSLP
TLR9-MyD88 block – inhibitors of human TLR9-MyD88 binding; CHO BLA complementation TLR9-MyD88, CCF4 FRET ratio; AID 504734; Q9NR96+Q99836; hit rate 0.21% among 340,000; inhibition, % at 4.98 µM;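 active means inhibition above the mean over all tested compounds plus 3 SD, cut at about 21% in these data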;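 further: 0% = DMSO only wells and 100% = clavulanate BLA inhibitor control wells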
ABHD5-PLIN5 inh – blocks binding of human ABHD5 to perilipin-5. Q00G26+Q8WTS1. Split G. princeps luciferase complementation, luminescence, 4 h. inhibition, % at 4 µM. hit rate 0.78% among 360,000. AID 602281;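 active means inhibition above the mean inhibition across every tested compound plus 3 SD, cut at about 22% in these data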;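 further: 0% = DMSO only wells and the 100% control is not disclosed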
Beta2AR agonist – activates human beta-2 adrenergic receptor causing internalization; Am2.2-beta2AR cells, FAP receptor internalization, flow cytometry; hit rate 0.43% among 340,000; response, % (concentration not given with the values); AID 504454;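 active means response above a set limit, near 3 SD of response in nonfluorescent compounds, cut at about 42% in these data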
B2AR ag CP1 – activates human beta-2 adrenergic receptor; shares compounds with Beta2AR agonist; Am2.2-beta2AR cells, FAP surface receptor, flow cytometry; active compounds read low; percent response (surface receptor), % at 10 µM; hit rate 25% among 1,100;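 active means surface receptor percent response at or below 58%, roughly 3 SD from nonfluorescent compounds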
FAP fluor counter – fluorescence artifact in beta-2AR agonist FAP counterscreen; shares compounds with Beta2AR agonist; Am2.2 cells, FAP fluorogen flow cytometry; active compounds read low; calls only at 10 µM; 1,100 tested, under 10 active; AID 588765;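 active means percent response below a set limit in fluorescence channel 1 and below 50% in channel 8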
* marks the source's active call; other numbers are inactive results. Only some compounds are listed: those with a hit (about 2% of all), similar ones and a draw of the others.

Results for Cn1c(SC2=CS(=O)(=O)c3ccccc32)nc2ccccc21 ?
Exocytosis inh: -8; NOD2 RIPK2 PPI: 10; TLR4 MyD88 comp: 3; TLR9-MyD88 block: -10; ABHD5-PLIN5 inh: -5; Beta2AR agonist: 74*; B2AR ag CP1: 75; FAP fluor counter: inactive

Results for CCN(CC(=O)NCc1cccs1)C(=O)CCOc1ccccc1C ?
Exocytosis inh: 4; NOD2 RIPK2 PPI: 1; TLR9-MyD88 block: -13; ABHD5-PLIN5 inh: -8; Beta2AR agonist: 2

How did CCSc1nc2ccccc2n1C(=O)c1ccc(S(=O)(=O)N2CCCCCC2)cc1 do in these assays?
Exocytosis inh: 0; NOD2 RIPK2 PPI: -16; TLR4 MyD88 comp: -3; TLR9-MyD88 block: 13; ABHD5-PLIN5 inh: 4; Beta2AR agonist: 53*; B2AR ag CP1: 57*; FAP fluor counter: inactive

What do the screens show for `Cc1nc2oc3c(=O)[nH]cnc3c2c2c1COC(C)(C)C2`?
Exocytosis inh: 2; NOD2 RIPK2 PPI: 5; TLR9-MyD88 block: 2; ABHD5-PLIN5 inh: 2; Beta2AR agonist: -4; B2AR ag CP1: 99; FAP fluor counter: inactive

How did CN1CCN(c2cc(CNC[C@H]3O[C@@H](n4cnc5c(=O)[nH]c(N)nc54)[C@H](O)[C@@H]3O)ccc2F)CC1 do in these assays?
Exocytosis inh: -2; NOD2 RIPK2 PPI: 1; ABHD5-PLIN5 inh: -21

What do the screens show for `COc1ccc(-c2oc3c(c2-c2cnc(OC)nc2)C(O)CC3)cc1` (configuration not stated)?
Exocytosis inh: 5; NOD2 RIPK2 PPI: 3; ABHD5-PLIN5 inh: 9

Results for O=C(NCC(F)(F)F)C1C(=O)Nc2ccccc2C(=O)N1Cc1ccccc1 (configuration not stated) ?
Exocytosis inh: -11; NOD2 RIPK2 PPI: -4; ABHD5-PLIN5 inh: 7

How did Cc1cc(C)n(C(=O)CCCC(=O)n2nc(C)cc2C)n1 do in these assays?
Exocytosis inh: 0; NOD2 RIPK2 PPI: -9; TLR4 MyD88 comp: -7; TLR9-MyD88 block: -6; ABHD5-PLIN5 inh: 1; Beta2AR agonist: 54*; B2AR ag CP1: 92; FAP fluor counter: inactive

What do the screens show for `C=CCCC(=O)N1C[C@H]2CON(C)[C@H]2C[C@H]1c1ccc(N2CCCCC2)cc1`?
Exocytosis inh: 4; NOD2 RIPK2 PPI: 4; ABHD5-PLIN5 inh: -4

How did COC(=O)[C@H](C)NC(=O)Nc1ccc(S(N)(=O)=O)cc1 do in these assays?
Exocytosis inh: 4; NOD2 RIPK2 PPI: 1; TLR4 MyD88 comp: -1; TLR9-MyD88 block: 2; ABHD5-PLIN5 inh: -7; Beta2AR agonist: 1

Results for COc1ccccc1Nc1nn2c(=O)c3ccc(C(=O)NCc4cccnc4)cc3nc2s1 ?
Exocytosis inh: -2; NOD2 RIPK2 PPI: -6; TLR9-MyD88 block: 0; ABHD5-PLIN5 inh: 5; Beta2AR agonist: 55*; B2AR ag CP1: 97; FAP fluor counter: inactive

What do the screens show for `Cc1ccc(CN(C)c2nc(-c3cccnc3)nc3ccccc23)o1`?
Exocytosis inh: 28; NOD2 RIPK2 PPI: -4; TLR9-MyD88 block: -9; ABHD5-PLIN5 inh: 17; Beta2AR agonist: 45*; B2AR ag CP1: 104; FAP fluor counter: inactive

How did O=C(CSCc1ccc(Cl)cc1Cl)Nc1nccs1 do in these assays?
Exocytosis inh: 0; NOD2 RIPK2 PPI: 5; TLR4 MyD88 comp: 4; TLR9-MyD88 block: 1; ABHD5-PLIN5 inh: 1; Beta2AR agonist: 54*; B2AR ag CP1: 94; FAP fluor counter: inactive

How did CC(C)(C)OC(=O)N1CC2(CCCCC2)CC1Cc1ccc(C(F)(F)F)cc1 (configuration not stated) do in these assays?
Exocytosis inh: -1; NOD2 RIPK2 PPI: 2; TLR9-MyD88 block: 3; ABHD5-PLIN5 inh: -9; B2AR ag CP1: 100; FAP fluor counter: inactive

Results for COc1ccc(C2=Nc3ccccc3N(C(=O)c3cccnc3)C2C(=O)NC2CCCC2)cc1 (configuration not stated) ?
Exocytosis inh: 7; NOD2 RIPK2 PPI: 2; ABHD5-PLIN5 inh: 6

Results for NC(=O)N/N=C/c1ccccc1OC(=O)c1cc2ccccc2oc1=O ?
Exocytosis inh: -8; NOD2 RIPK2 PPI: -3; TLR9-MyD88 block: 5; ABHD5-PLIN5 inh: 2; Beta2AR agonist: -5

Results for NS(=O)(=O)c1ccc(N2C(=O)C3CC=CCC3C2=O)cc1 (configuration not stated) ?
Exocytosis inh: 0; NOD2 RIPK2 PPI: -4; TLR4 MyD88 comp: -5; TLR9-MyD88 block: -5; ABHD5-PLIN5 inh: 3; Beta2AR agonist: 3

What do the screens show for `CC(C)(C)NC(=O)C(c1ccc(F)cc1)N(Cc1ccccc1Cl)C(=O)c1ccn[nH]1` (configuration not stated)?
Exocytosis inh: 14; NOD2 RIPK2 PPI: -4; TLR4 MyD88 comp: -12; TLR9-MyD88 block: -7; ABHD5-PLIN5 inh: 6; Beta2AR agonist: -4; B2AR ag CP1: 98; FAP fluor counter: inactive

How did Cc1ccc2cc(CN(CCCN(C)C)C(=O)NCc3ccccc3)c(=O)[nH]c2c1C do in these assays?
Exocytosis inh: 0; NOD2 RIPK2 PPI: -3; TLR4 MyD88 comp: -16; TLR9-MyD88 block: 2; ABHD5-PLIN5 inh: 9; Beta2AR agonist: -1

What do the screens show for `CC(=O)Nc1ccc(S(=O)(=O)Nc2nc3ccccc3nc2Nc2cccc(O)c2)cc1`?
Exocytosis inh: -3; NOD2 RIPK2 PPI: 10; TLR9-MyD88 block: -6; ABHD5-PLIN5 inh: -4; Beta2AR agonist: -3

Results for CC1CCCN(c2ccc([N+](=O)[O-])cc2C(=O)c2ccccc2)C1 (configuration not stated) ?
Exocytosis inh: 25; NOD2 RIPK2 PPI: -6; TLR4 MyD88 comp: -3; TLR9-MyD88 block: 8; ABHD5-PLIN5 inh: 4; Beta2AR agonist: 42*; B2AR ag CP1: 49*; FAP fluor counter: inactive

How did CN1CCc2c(sc3nc(SCC(=O)N4CCCCC4)n(-c4ccccc4)c(=O)c23)C1 do in these assays?
Exocytosis inh: -14; NOD2 RIPK2 PPI: -17; TLR9-MyD88 block: -2; ABHD5-PLIN5 inh: 5; Beta2AR agonist: 61*; FAP fluor counter: inactive

What do the screens show for `COc1ccccc1OCC(=O)NCC1CCCN(C(=O)c2cccc(C)c2)C1` (configuration not stated)?
Exocytosis inh: -8; NOD2 RIPK2 PPI: 5; TLR9-MyD88 block: -10; ABHD5-PLIN5 inh: 1

Bioassay records as filed in PubChem BioAssay.
